Compound activity from PubChem BioAssay.
Shiga inhibitor: blocks Shiga toxin action in Vero cells; inhibition, % at 38.7 µM; Vero cells, Shiga toxin protein synthesis inhibition reporter; 290,000 compounds, 9.2% hits; in the data active = inhibition mostly above about 28%, no sharp cut-off; inactive = mostly below about 43%; also: 0% is about no effect
Pf growth 48h: P. falciparum growth inhibition at 48 hours (one generation). P. falciparum luciferase growth in erythrocytes, 48 h. Potency, µM (top dose mostly 28.7 µM), without a hit: at the top dose activity change, negative = inhibition, most hits filed as inhibitors. 310,000 compounds, 5.9% hits. AID 504832; also: potency is read from the fitted curve at half-maximal effect; % is scaled to controls: 0 for no effect and ±100 for the full control effect
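Compounds are pin-transferred into medium, infected erythrocytes (2% hematocrit, 0.1% parasitemia final) are added, and plates sit one parasite generation at 37 C in 5% CO2. Detection reagent is then added and luminescence measured.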
CHX counter: affects cycloheximide protein synthesis inhibition readout, counter-screen; max response, %; 300,000 compounds, 12% hits; cell reporter, cycloheximide protein synthesis inhibition counterscreen; in the data active = max response mostly above about 13%, no sharp cut-off; inactive = mostly below about 14%; also: read at 38.3 µM for the half of the compounds with a filed dose; 0% is about no effect
Pf growth 96h: P. falciparum growth inhibition at 96 hours. AID 504834. 320,000 compounds, 6.9% hits. P. falciparum luciferase reporter growth, 96 h. Potency, µM (highest dose often 28.7 µM), for inactives: top-dose activity change, negative = inhibition, usual class: inhibitors; also: potency is read from the fitted curve at half-maximal effect; % is scaled to controls: 0 for no effect and ±100 for the full control effect
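P. falciparum expressing integrated firefly luciferase grown in erythrocytes (2% hematocrit, 0.05% parasitemia final) with compounds for 96 hours at 37 C, 5% CO2. Growth inhibition read as loss of luminescence after adding luciferase detection reagent.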
Lassa entry inh: inhibitors of Lassa virus binding or cell entry; Lassa virus pseudotype entry inhibition, cell reporter; Potency, µM (series often up to 37.9 µM), inactives show at the top dose activity change, negative = inhibition, hits mostly inhibitors; 300,000 compounds, 1.2% hits; calls by dose curve; tested in HEK293 cells; also: potency is read from the fitted curve at half-maximal effect; % is scaled to controls: 0 for no effect and ±100 for the full control effect; nearly all actives have a fitted effect of over 50% in size
MARV entry inh: Marburg virus entry inhibition. 300,000 compounds, 1.8% hits. Potency, µM (doses to about 37.8 µM), for inactives: at the highest dose activity change, negative = inhibition, actives largely listed as inhibitors. AID 540276. Marburg virus pseudotyped entry inhibition, cell reporter; calls by dose curve; tested in HEK293 cells; also: potency is read from the fitted curve at half-maximal effect; % is scaled to controls: 0 for no effect and ±100 for the full control effect
An asterisk follows results filed as active; i = inactive; ? = inconclusive; · = no result shown; [ ] = remark or other dose. Rows were chosen to be rich in hits. Some 19% of all compounds tested hit in one or more screens of this group. Unless noted, calls follow the shape of the dose curve; as a rule, active = well fitted inhibition curve with a large enough effect; inconclusive = small, poorly fitted or top-dose-only effect, or another doubt; inactive = no such curve, though single readings can be large or run the other way.

SMILES | Shiga inhibitor | Pf growth 48h | CHX counter | Pf growth 96h | Lassa entry inh | MARV entry inh
COc1ccc(CCN(C)C(=O)c2cc(S(=O)(=O)N3CCCCCC3)ccc2OC)cc1OC | · | ? | · | ? | -14% | ?
C[C@@H](C(=O)NCc1ccc(S(C)(=O)=O)cc1)[C@H]1C[C@]1(C)[C@H](NC(=O)OCc1ccccc1)c1ccccc1 | -9 | -23% | -4 | ? | ? | -40%
CC1(C)OC(c2ccccc2)=C/C(=C/C=C2C(=O)NC(=O)NC2=O)O1 | 20 | 24% | 5 | 212% | 2% | -18%
CC(=O)OCC(=O)[C@@]1(O)CC[C@H]2[C@@H]3CCC4=CC(=O)C=C[C@]4(C)[C@H]3C(=O)C[C@@]21C | -6 | 0% | -4 | -24% | · | ·
CCOC(=O)C1CCN(C(=O)CN(c2cccc(C(F)(F)F)c2)S(C)(=O)=O)CC1 | 14 | 7% | 1 | · | 1% | -26%[46.1 µM]
Cc1nc2cc(NC(=O)NCc3ccco3)ccc2n1C | 85* | 139% | 41* | · | ? | 21%
CC1CCCCN1C(=O)C1CC(c2ccc(F)cc2)=NO1 (stereo not given) | 90* | 80% | 59* | ? | ? | -15%
COc1cc(SC)ccc1C(=O)NCCOc1c(C)cc(C)cc1C | -9 | 13µM* | -4 | 4.7µM* | 23%[14.3 µM] | -18%
Cc1ccc(S(=O)(=O)Nc2nc(C)c(C(=O)NN)s2)cc1 | 54* | 51% | 20* | 0% | ? | -4%[46.1 µM]
CCOC(=O)C1(Cc2cccc(Cl)c2)CCCN(C(=O)C(C)(C)C)C1 (stereo not given) | 45 | -13% | 27* | 121% | 9%[46.1 µM] | ?
CCN(CC)C(=O)CSc1nnc([C@H](Cc2c[nH]c3ccccc23)NC(=O)OC(C)(C)C)o1 | -6 | ? | -6 | ? | ? | 5%
CC1CC(C)(C)CC2(C1)NC(=S)N(c1ccccc1)N2 (stereo not given) | -7 | · | 5 | 23% | -10% | -7%
CCCn1c(SCC(=O)NC2CCCC2)nnc1C(C)C | -3 | 8% | -2 | 7% | 6% | 11%
C/C(=N\NC(=O)c1ccoc1C)c1cccc2ccccc12 | 80* | ? | 62* | 12% | -1% | -7%
CCCOC(=O)c1ccc(NC(=O)CC(C)(C)C)cc1 | 54* | 125% | 34* | -5% | · | ·
Cc1ccc(NC(=O)c2cc(-n3cnnc3)ccc2Cl)c(C)c1 | 5 | 5% | 3 | ? | -5% | 0%
CCOc1ccc2nc(NC(=O)C34CC5CC(CC(NC(C)=O)(C5)C3)C4)sc2c1 | -21 | 4% | -2 | ? | ? | -10%
CC1(C)C[C@H]2C=C(C=O)[C@]3(C=O)C[C@]3(C)[C@H]2C1 | -21 | ? | -9 | ? | 3.7µM* | ?
O=C(COC(=O)CCSc1ccccc1)NCc1ccccc1Cl | 43 | 13% | 19* | -21% | 19% | 14%
O=C(c1cc(COc2ccc(F)c(F)c2)on1)N1CCN(C/C=C/c2ccccc2)CC1 | 45* | ? | 37* | -8% | ? | ?
C[n+]1c2ccccc2nc2ccc(NCCO)cc21 | -1 | 0.12µM* | 13* | 0.13µM* | ? | ?
COC(=O)Cn1cnc2c(Cl)nc(F)nc21 | · | · | · | · | · | 1%
COC(=O)C(c1ccccc1Cl)N1CCc2sccc2C1 (stereo not given) | -6 | ? | -5 | 11µM* | · | ·
CN(C)c1ccc(N=Nc2cccc(F)c2)cc1 | 96* | 189% | 41* | 142% | ? | 0%[46.1 µM]
Cc1ccc(-n2c(C)cc(C(=O)OCC(=O)N(CC(C)C)C3CCS(=O)(=O)C3)c2C)cc1 (stereo not given) | 10 | -91% | 2 | 58% | -25% | -2%
SMILES | Shiga inhibitor | Pf growth 48h | CHX counter | Pf growth 96h | Lassa entry inh | MARV entry inh
O=C(CSc1nnc(-c2ccc(Cl)s2)o1)N1CCOCC1 | 62* | 18% | 15 | ? | · | ·
Cc1cccc(NC(=O)c2cc(Cl)ccc2[N+](=O)[O-])c1 | 26 | ? | -3 | 5% | -9% | ?
COc1ccc2cc3c(N)nn(C(=O)Cc4c[nH]c5ccccc45)c3nc2c1 | -10 | ? | -1 | ? | · | ·
O=C(/C=C/c1cccs1)Nc1sc2c(c1C(=O)O)CCCC2 | 30 | 20% | 25 | 29% | ? | ?
COc1cc(C2C(C#N)=C(N)Oc3c2ccc2ccccc32)ccc1OCC(=O)Nc1ccc(C)cc1 (stereo not given) | -1 | 10µM* | -2 | 0% | ? | ?
COc1ccccc1NC(=S)NN=C(C)c1ccccn1 | · | · | · | · | 0.28µM* | ?
O[C@@H]1CN(Cc2ccc(-n3cccn3)cc2)CC[C@H]1N1CCN(c2ccccc2F)CC1 | · | ? | -1 | 10µM* | · | ·
CC(C)(Oc1ccc(Cl)cc1)C(=O)NCc1ccncc1 | -4 | 29% | 1 | -66% | -4% | -15%
Cc1cc(C(=O)NCC(c2ccco2)N(C)C)no1 (stereo not given) | -10 | 10% | -2 | 9.3µM* | 8% | ?
O=C(Nc1ccccc1Cl)C(Cl)C(=O)c1ccccc1 (stereo not given) | 102* | 39% | 48* | 5% | 5% | 8%[46.1 µM]
C/C(=N/NC(=O)c1ccc(O)cc1)c1cccc([N+](=O)[O-])c1 | 59* | 43% | 31* | ? | 9% | 11%
COc1ccc2ccccc2c1/C=N/Nc1ccc(Cl)c(C(=O)O)c1 | 56* | -11% | 15 | ? | 5%[46.1 µM] | 2%[46.1 µM]
COc1ccc(Cl)cc1NC(=O)CSc1nnc(Cc2cccn2C)n1-c1ccc(F)cc1 | -14 | 13µM* | -5 | ? | -28% | -30%
Brc1ccc2c(c1)C(C1=NCCN1)c1ccccc1CS2 (stereo not given) | -2 | ? | -1 | ? | ? | ?
O=C(Nc1ccc(Br)cc1Cl)c1ccc(OCC2CCCO2)cc1 (stereo not given) | · | · | · | · | -27% | ?
COc1ccc(-n2c(O)c(C=NCCN(C)C)c(=O)[nH]c2=O)cc1 | -1 | 9% | 2 | 39% | ? | -5%
CCC(C(=O)Nc1c[nH]c(=O)[nH]c1=O)c1ccccc1 (stereo not given) | -15 | -18% | -5 | ? | 1% | -3%
COC(=O)c1ccc(NC(=O)c2ccccc2-c2ccccc2C(=O)O)cc1 | -8 | -10% | 5 | 27% | 0% | ?
CCOc1ccc(OCC(=O)Nc2ccccc2C(F)(F)F)cc1 | 31 | 8% | 23* | 32% | 17% | ?
CNC(=O)COc1coc(CN2CCN(c3cccc(Cl)c3)CC2)cc1=O | -4 | -11% | -2 | 8% | · | ·
CC#CC(=O)N1CCC(CO)(CCc2ccccc2)CC1 | 63 | -11% | 18* | -2% | · | ·
CCCCCCCCCCC[N+](C)(C)CC/C=C1/c2ccccc2Sc2ccc(Cl)cc21 | -3 | · | 2 | ? | · | ·
COc1ccc(CNC(=O)C(C)N2CCN(c3ccc(C(C)=O)cc3)CC2)cc1 (stereo not given) | 35 | -21% | 17* | -29% | -4%[46.1 µM] | -1%[46.1 µM]
CCC(=O)N1CCc2cc(S(=O)(=O)NCCC(=O)Nc3ccc(OC)c(Cl)c3)ccc21 | · | · | · | · | -23%[46.1 µM] | -1%[46.1 µM]
COc1ccc2c(CC(=O)N3CCc4ccccc43)coc2c1 | 66* | 154% | 42* | · | -28% | ?
CCn1cc(C(=O)NC(=S)Nc2cccc(O)c2)cn1 | 58* | · | 28* | 110% | -2% | 19%
